Data as given in PubChem BioAssay (NCI).
The panel holds about 79,000 compounds, 15% with a hit somewhere; the sample as a whole holds those more often. Rule as the data show it: active = growth inhibition above about 70%; inactive = the rest.

Experiments:
[1] = NCI Yeast Anticancer Drug Screen. Data for the rad50 strain (AID 155);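 also: 0% = growth of vehicle-only cultures of the same strain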; details: S. cerevisiae rad50 strain growth inhibition; at 50.0 µM; stronger effect = higher value
Method in brief: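 Growth of the mutant yeast was measured after compound exposure and referenced to vehicle-treated cultures.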

[2] = NCI Yeast Anticancer Drug Screen. Data for the mec2-1 strain (AID 157); details: S. cerevisiae mec2-1 strain, at 50.0 µM, stronger effect = higher value
Method in brief: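 Growth inhibition is read against vehicle-treated controls after compound exposure of the mec2-1 yeast strain, which is defective in DNA damage repair or cell cycle control.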

[3] = NCI Yeast Anticancer Drug Screen. Data for the sgs1 mgt1 strain (AID 161);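 also: 0% = growth of cultures given vehicle only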; details: S. cerevisiae sgs1 mgt1 strain, at 50.0 µM, stronger effect = higher value
Method in brief: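 This yeast growth screen uses a strain with defined DNA-repair lesions; compound-treated growth is compared with vehicle-treated growth.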

[4] = NCI Yeast Anticancer Drug Screen. Data for the cln2 rad14 strain (AID 165);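 also: 0% = growth equal to vehicle treated cultures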; details: S. cerevisiae cln2 rad14 strain, at 50.0 µM, stronger effect = higher value
Method in brief: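 Growth inhibition, relative to vehicle-treated controls, is the read-out. The test organism is a yeast strain with defined genetic alterations, cln2 rad14.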

[5] = NCI Yeast Anticancer Drug Screen. Data for the bub3 strain (AID 167); details: S. cerevisiae bub3 mutant strain, at 50.0 µM, stronger effect = higher value
Method in brief: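 Whole-cell yeast assay. The mutant strain was incubated with compounds, and growth inhibition was determined by comparison with vehicle-treated cells.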

[6] = NCI Yeast Anticancer Drug Screen. Data for the mlh1 rad18 strain (AID 175); details: S. cerevisiae mlh1 rad18 strain growth inhibition; at 50.0 µM; stronger effect = higher value
Method in brief: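 Cells of a genetically altered yeast strain, deficient in DNA damage repair, were treated with compound. Their growth was then compared with that of vehicle-treated cultures to give inhibition.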

Measured: growth inhibition

Cc1ccc(S(=O)(=O)SCC(=O)c2ccc(Br)cc2)cc1
inactive: [1] 27.4% | [2] -15.4% | [3] 29.1% | [4] 16.6% | [5] 4.35% | [6] 9.85%

CC(=O)Nc1ccc(-c2nnc(SCC(=O)Nc3cccc(C)c3)o2)cc1
inactive: [1] 5.2% | [2] 14.7% | [3] 32% | [4] 24% | [5] 9.7% | [6] -7.75%

CC(C)(C)NCC(O)c1ccc(O)c(CO)n1 (stereo unspecified)
inactive: [1] 1.3% | [2] -8.05% | [3] -19.4% | [4] 9.05% | [5] -8.9% | [6] -3.3%

CCOC(=O)C(C)C(=O)C(C)C (stereo unspecified)
inactive: [1] -1.65% | [2] 0.5% | [3] 0.75% | [4] -11.8% | [5] 13.7% | [6] -9.35%

COc1cc(/C=C2\SC(=S)N(C=C3C(=O)NC(=O)NC3=O)C2=O)cc(OC)c1OC
inactive: [1] 7.5% | [2] -0.75% | [3] 19.1% | [4] 11.8% | [5] 7% | [6] 5.65%

O=[N+]([O-])c1ccc(N/N=C/c2ccccc2O)c([N+](=O)[O-])c1
inactive: [1] 5.05% | [2] 20.5% | [3] 4.8% | [4] -6.8% | [5] 1.05% | [6] 4.2%

Cc1c(-c2nc(N)nc(C3CC3)c2C)nc(N)nc1C1CC1
inactive: [1] 4.55% | [2] -9.1% | [3] -12.7% | [4] -11.7% | [5] -26.8% | [6] -7.35%

O=S(=O)(O)c1cc(S(=O)(=O)O)c2c(Nc3ccnc4ccccc34)ccc(S(=O)(=O)O)c2c1
inactive: [1] -8.25% | [2] -1.3% | [3] -19.2% | [4] 3.6% | [5] -8.45% | [6] 13.8%

CCCNC(=O)Nc1ccc(OCC)cc1
inactive: [1] 0.1% | [2] -11.3% | [3] -14.8% | [4] -36.8% | [5] 2.2% | [6] 5.5%

CCC(=O)NCCO
inactive: [1] -26.9% | [2] -17.7% | [3] -5.65% | [4] -103% | [5] -9% | [6] -5.25%

O=C1C(=O)c2ccccc2C(O)=C1Br
inactive: [1] 27.9% | [2] 39.4% | [3] 49.4% | [4] -61% | [5] 28.4% | [6] 29.8%

CC(=O)Nc1ccc(/C=N/NC(=S)Nc2cccc3cccnc23)cc1
inactive: [1] -1.2% | [2] 17.9% | [3] -5% | [4] 10.5% | [5] 31.4% | [6] -4.45%

COC(=O)c1cc2ccc(O)c(O)c2cn1
inactive: [1] 41.1% | [2] 25.8% | [3] 60.3% | [4] 18.9% | [5] 62.4% | [6] 24.9%

COC(=O)c1c(C(=O)OC)c2ccccn2c1-c1cc(OC)c(Br)c(=O)o1
inactive: [1] -0.2% | [2] -17.8% | [3] -7.6% | [4] -18.9% | [5] -4.15% | [6] -105%

COc1cc(CC/C(C)=N/O)ccc1OCc1ccccc1
inactive: [1] -13.1% | [2] -21.2% | [3] 0.7% | [4] -39.6% | [5] 9.65% | [6] -22.8%

CC(C)(C)C(c1ccccc1)[N+](C)(C)C (stereo unspecified)
inactive: [1] -22.2% | [2] -2% | [3] -2.05% | [4] 18.9% | [5] 15.2% | [6] 29.9%

CCOC(=O)C(NC(=O)c1ccccc1)(N1CCN(c2cc3c(cc2F)c(=O)c(C(=O)O)cn3CC)CC1)C(F)(F)F (stereo unspecified)
inactive: [1] -29.4% | [2] -34.4% | [3] -3.3% | [4] -18.4% | [5] -14.2% | [6] -20.8%

Brc1ccc2noc(-c3ccccc3)c2c1
inactive: [1] 29.4% | [2] 2.25% | [3] 31.6% | [4] -1.6% | [5] 9.95% | [6] 16.9%

Cc1ccc(-n2c(=S)n(-c3ccccc3C)c3nc4ccccc4nc2/c3=N\Nc2ccccc2)cc1
inactive: [1] -6.85% | [2] 3.5% | [3] -14.8% | [4] -16.1% | [5] 1.3% | [6] -22.1%

COc1ccc(OC)c(C(=O)C2=C(c3cc(OC)ccc3OC)CCC2)c1
inactive: [1] 7.3% | [2] 38.4% | [3] 33.2% | [4] 2.1% | [5] 44.4% | [6] 28.4%

O=C1C(=Cc2cccnc2)C(=O)c2ccccc21
inactive: [1] 26% | [2] 15.3% | [3] 42.4% | [4] 18.9% | [5] 6.7% | [6] 9%

CCOC(=O)CNC(=O)C(CC(C)C)NC(=O)OCc1ccccc1 (stereo unspecified)
inactive: [1] 6.7% | [2] 7.9% | [3] 28.8% | [4] 5.25% | [5] 2.8% | [6] -11%

CC(C)CCC[C@@H](C)[C@H]1CC[C@H]2[C@@H]3CC=C4C[C@@H]([n+]5ccccc5)CC[C@]4(C)[C@H]3CC[C@]12C
inactive: [1] -2.45% | [2] -9.8% | [3] 0.95% | [4] 8.15% | [5] -14.1% | [6] -7.55%

CC(=O)OC1CCC2(C)C(C1)CC(OC(C)=O)C1C2CC(OC(C)=O)C2(C)C(C(C)CC=C(c3ccccc3)c3ccccc3)CCC12 (stereo unspecified)
inactive: [1] 0.1% | [2] 11.6% | [3] -4.1% | [4] -13.7% | [5] -39.9% | [6] 8.45%

CCOC(=O)C1SC(=S)N(c2ccccc2)C1N (stereo unspecified)
inactive: [1] -3.75% | [2] 14.6% | [3] 39.8% | [4] -11.6% | [5] -4.45% | [6] 11.8%

CCCCn1c2nc3ccccc3c-2nc2cc(OC)c(OC)cc21
inactive: [1] 26.1% | [2] 15.3% | [3] 14.6% | [4] 5.5% | [5] 12.2% | [6] 35.1%

COC(=O)C1(Cc2ccc3c(c2)CCC3)Cc2ccccc2C1=O (stereo unspecified)
inactive: [1] 5.1% | [2] 22.4% | [3] 25.1% | [4] 21.6% | [5] 49.5% | [6] 8.8%

COC(=O)/C(=N/O)C(C(=O)OC)C(=O)C(=O)Nc1c(Cl)cc(C)cc1S(=O)(=O)O (stereo unspecified)
inactive: [1] 6.4% | [2] 4.35% | [3] -22.4% | [4] -14.1% | [5] -2.9% | [6] 8.15%

CCOC(=O)C(=CNC(=S)c1ccncc1)C(=O)OCC
inactive: [1] -41.6% | [2] -64.5% | [3] -25.8% | [4] 18.9% | [5] -6.6% | [6] -36%

CC(C)(CCl)c1ccccc1
inactive: [1] -10.6% | [2] -3.1% | [3] -6.3% | [4] 0.75% | [5] 4% | [6] -0.55%

COc1ccc2c(c1OC)OC1CNc3cc(C)c(C)cc3N=C1C2 (stereo unspecified)
inactive: [1] 6.1% | [2] 3.35% | [3] 4.05% | [4] -42.2% | [5] 12.8% | [6] 7.35%

OCc1c(CO)c(C(F)(F)F)n2c1CCC2
inactive: [1] 9.9% | [2] -4.1% | [3] 9.15% | [4] -14.3% | [5] 9.65% | [6] 2.55%

Cc1nc(NCCNCCO)nc2c1C(=O)Nc1ccccc1N2
inactive: [1] -43.9% | [2] -50.8% | [3] -7.65% | [4] -5.3% | [5] -3.9% | [6] -38.8%

O=C(NCCO)c1cc2ccccc2cc1O
inactive: [1] -1.9% | [2] -25.3% | [3] -10.4% | [4] -3.5% | [5] -17.9% | [6] 7.55%

N#C/C(=C\NC(=S)Nc1ccc(S(=O)(=O)Nc2nccs2)cc1)C(=O)c1ccc2ccccc2c1
inactive: [1] 7.7% | [2] 1.8% | [3] 14.3% | [4] -9.75% | [5] -8% | [6] 16.4%

CC(O)C(N=Cc1nc(-c2ccccc2)oc1O)C(=O)O (stereo unspecified)
inactive: [1] -3.25% | [2] -6.55% | [3] 0% | [4] 1.2% | [5] -0.15% | [6] 7.05%

COC(=O)C1CC=CCCC1=O (stereo unspecified)
inactive: [1] -3.8% | [2] -10.8% | [3] 23.7% | [4] 12.2% | [5] 43.7% | [6] 5.65%

O=C(O)c1c[nH]c2c(Cl)cccc2c1=O
inactive: [1] 18.9% | [2] -16.4% | [3] 4.3% | [4] 10.8% | [5] 18.4% | [6] 14.4%

O=C(O)c1cc2cc(Br)ccc2c(Br)c1O
inactive: [1] -3.75% | [2] -25.7% | [3] -8% | [4] -71.3% | [5] -24.2% | [6] -3.85%

COC(=O)c1c2c(cc3c1CC1(Cc4ccccc4C1=O)C3)CCC2 (stereo unspecified)
inactive: [1] -23.2% | [2] 5.2% | [3] 14.2% | [4] -17.1% | [5] 9.4% | [6] -39.9%

O=C(NC1CCCCC1)C1C(=O)C(=O)N(C2CCCCC2)C1=O (stereo unspecified)
inactive: [1] -14.5% | [2] -1.35% | [3] -13.9% | [4] -8.65% | [5] -5.8% | [6] -28.2%
